# HT1080 IDH1KD tx – qHTS for induction of synthetic lethality in tumor cells producing 2HG: qHTS for the HT-1080-IDH1KD cell line | Potency, µM (series often up to 46.1 µM), for the others: at the highest dose activity, negative = toxicity, actives largely listed as cytotoxic | HT-1080 IDH1 knockdown viability, ATP luminescence, 48 h | 2% of 360,000 active;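 also: potency is read from the fitted curve at half-maximal effect; 0% = DMSO wells and -100% = cell-free medium wells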
#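 Cytotoxicity counter-line: IDH1KD HT-1080, 48 h, CellTiter-Glo. Curves classed by r2, magnitude and activity.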
# HT1080-NT tox – qHTS for induction of synthetic lethality in tumor cells producing 2HG: qHTS for the HT-1080-NT fibrosarcoma cell line. HT-1080-NT fibrosarcoma viability, CellTiter-Glo ATP luminescence, 48 h. Potency, µM (series often up to 46.1 µM), without a hit: top-dose activity, negative = less viability, actives largely listed as cytotoxic. 1.6% of 360,000 active. AID 686970, 2013;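 also: NT is the 2HG producing partner of a matched IDH1 knockdown line; potency is read from the fitted curve at half-maximal effect; 0% = DMSO-treated cells and -100% = media-only wells without cells; nearly all actives have a fitted effect of over 55% in size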
#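 Viability by CellTiter-Glo luminescence after 48 h compound exposure at 37C of HT-1080-NT cells (750/well, RPMI, 5% FBS). % activity scaled between DMSO wells and medium-only wells, then curve-fitted and categorized by curve class.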
# DT40 TDP1 CPT – qHTS for Inhibitors of human tyrosyl-DNA phosphodiesterase 1 (TDP1): qHTS in cells in presence of CPT | chicken DT40 Tdp1-/-;hTDP1 cells + 20 nM CPT, ATP luminescence, 48 h | Potency, µM (doses to about 46.2 µM), for inactives: at the top dose activity change, negative = growth inhibition, most hits filed as inhibitors | 12% of 420,000 active | AID 686979, 2013; also: potency is read from the fitted curve at half-maximal effect; nearly all actives have a fitted effect of over 55% in size
#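 Cell growth measured by CellTiter-Glo luminescence after a minimum 48 h, 37 C compound exposure with 20 nM CPT in Tdp1-knockout DT40 cells stably expressing hTDP1, seeded 400/well; qHTS titration format.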
# IL1B secr inh – qHTS for Inhibitors of Inflammasome Signaling: IL-1-beta AlphaLISA Primary Screen. AID 743279, 2014. THP-1 LPS/ATP IL-1B secretion, AlphaLISA, 16 h; hits give low values. 4.7% of 360,000 active. activity change, % at 57.5 µM; in the data active = activity change below about -50%; inconclusive = mostly about -30% to -49%
#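 THP-1 cells pretreated 1 hr with compounds (up to 57.5 uM final), then stimulated with LPS (250 ng/mL final) plus ATP (1.25 mM final); secreted IL-1B measured by AlphaLISA after 16 hr, decreased signal indicating inhibition.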
# TDP1 cell noCPT – qHTS for Inhibitors of human tyrosyl-DNA phosphodiesterase 1 (TDP1): qHTS in cells in absence of CPT. DT40 Tdp1-/- hTDP1 cells, no CPT, ATP luminescence, 48 h. Potency, µM (highest dose often 46.2 µM), without a hit: at the highest dose activity change, negative = growth inhibition, most hits filed as inhibitors. 15% of 420,000 active; also: potency is read from the fitted curve at half-maximal effect; nearly all actives have a fitted effect of over 55% in size
#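 Luminescent ATP content (CellTiter-Glo) served as the growth readout. Knockout chicken DT40 cells expressing human TDP1 were exposed to compounds without camptothecin for a minimum 48 hr at 37 °C.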
# * marks the source's active call; other numbers are inactive results; ? = inconclusive; · = no result given; [ ] = dose if it differs, or a comment. Hits are enriched below; roughly 19% of the tested compounds scored in any of these assays. Unless noted, calls follow the shape of the dose curve; as a rule, active = well fitted curve in the direction sought with a large enough effect; inconclusive = small, poorly fitted or top-dose-only effect, or another doubt; inactive = no such curve, though single readings can be large; an effect the other way counts as inactive or inconclusive. Unless noted, % is scaled to controls: 0 for no effect and ±100 for the full control effect.
SMILES,HT1080 IDH1KD tx,HT1080-NT tox,DT40 TDP1 CPT,IL1B secr inh,TDP1 cell noCPT
CSc1ncnc2c1ncn2CCCNC1CCN(Cc2ccccc2)CC1,-27.1%,-3.9%,?,?,23.1µM*
COc1ccc(N2C(=O)CC(c3cc(OC)c(OC)c(OC)c3)CC2=O)cc1,0.8%,-16.8%,14.6µM*,34.8,13µM*
COc1cccc(C(=O)Nc2c(C(N)=O)oc3ccccc23)c1,0.8%,-10.2%,?,-12.1,16.4µM*
Nc1ncnc2c1ncn2[C@@H]1O[C@H](CNCc2ccc(OCc3ccccc3)cc2)[C@@H](O)[C@H]1O,-24.9%,-25.7%,18.4µM*,-0.3,10.3µM*
COCCN(Cc1ccccc1)C(=O)c1cccc(S(=O)(=O)N2CCN(c3ccccc3)CC2)c1,-2.0%,-3.7%,?,-5.5,16.4µM*
O=C1NC[C@@H](CCCCN2C[C@H](Cc3ccccc3)N(CCC3CCCCC3)C(=O)C2=O)N(CCc2ccccc2)C1=O,?,?,?,-50.9*,?
CCN(CC)C(=O)C1=C(C)N(CCC2=CCCCC2)C(=O)C(CC(=O)NCCN2CCOCC2)C1 (stereo not drawn),0.7%,6.2%,-2.1%,13.7,-6.0%
CCc1nc(Nc2cc(OC)ccc2OC)c2oc3ccccc3c2n1,-26.2%,-11.7%,?,10.5,?
Cc1cccc(-n2nnc(C(=O)NC3CCCc4ccccc43)c2N)c1 (stereo not drawn),?,-8.8%,?,-16.4,18.4µM*
Cc1nnsc1C(=O)N1CCC(C(=O)c2ccccc2)CC1,15.8%,1.5%,5.4%,10.7,1.9%
O=C(C[C@H]1C[C@H](C(=O)N2CCCCC2)[C@@]2(CCc3ccccc3)c3[nH]c4ccc(Cl)cc4c3CCN2C1=O)NCc1ccco1,4.3%,4.1%,7.31µM*,-19.4,8.2µM*
CN(Cc1ccccc1)C(=O)c1ccc(Nc2nc(C(N)Cc3ccccc3)cs2)nc1 (stereo not drawn),20.6µM*,?,14.6µM*,-8.9,13µM*
O=C(/C=C/c1ccccn1)NCC1Cc2cccc(-c3ncccn3)c2O1 (stereo not drawn),·,·,2.3%,·,-12.0%
COc1cc2c(cc1OC)C1(CCCCC1)CN(C)C2,-0.7%,0.1%,21.8%,-2.6,-13.0%
O=C(N/N=C/c1ccccc1O)c1ccc2c(c1)OCO2,?,?,5.17µM*,92.9,4.11µM*
O=C(NCc1ccccc1Cl)C1CCC(CNc2nc(=S)[nH]c3ccccc23)CC1 (stereo not drawn),0.7%,-0.1%,?,2.7,25.9µM*
Cn1cnnc1SCc1ccc(C(=O)NN)cc1,-1.3%,-0.4%,12.8%,-0.5,-2.8%
COC(=O)[C@@H]1C[C@@H](NC(=O)c2cccc3c(C)c(C)[nH]c23)CN1Cc1cccc2ccccc12,·,·,5.5%[9.04 µM],·,-24.1%
O=C1NC[C@H](Cc2ccc(O)cc2)N(C[C@@H]2CCCN2C[C@H](Cc2ccc(O)cc2)N2C[C@H](Cc3ccccc3)N(CC3CCCCCC3)C(=O)C2=O)C1=O,-0.3%,-14.3%,?,-25.1,?
CC(C)CC(NC(=O)C1CCCCC1)C(=O)N1CCN(c2ccccn2)CC1 (stereo not drawn),-3.2%,-1.9%,?,-11.7,-22.5%
COC(=O)Cc1ccc(NC(=S)NNC(=O)C2CC2)cc1,10.0%,-0.6%,13.6%,13.9,-24.1%
Cc1noc(/C=C/c2ccco2)c1S(=O)(=O)N1CCC(C(=O)N(C)Cc2ccccc2)CC1,-7.9%,-7.8%,?,?,-24.7%
CCOC(=O)Cc1csc(N/N=C\c2cccc(Br)c2)n1,-4.0%,-24.3%,13µM*,21.7,?
CC(=O)NC(C)(c1ccccc1)c1nc(-c2ccc(S(C)(=O)=O)cc2)cs1 (stereo not drawn),1.0%,-12.1%,?,-19.8,-23.6%
Cc1[nH]nc2c1C(c1ccc(-c3ccccc3C#N)o1)C(C#N)=C(N)O2 (stereo not drawn),11.2µM*,?,29.1µM*,-55.6*,20.6µM*
CCCCSCCCNC(=O)C1CCC(CNS(=O)(=O)c2c(C)cc(C)cc2C)CC1 (stereo not drawn),·,·,14.6µM*,·,18.4µM*
CCOC(=O)c1ccc(-n2c(N)c(C(=O)OC)c3nc4ccccc4nc32)cc1,·,·,5.8µM*,·,7.31µM*
